In PubChem BioAssay (NCI):
The panel holds about 83,000 compounds, 20% with a hit somewhere; the sample as a whole holds those more often.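 Single-dose data. Exposure time 48 hours. Values below 10 considered active.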 Values without a mark were called inactive. Active and inactive are the calls of the source.

Columns and labels:
Test in all cases: NCI-60 one-dose screen, 48 h (100 = growth as untreated, 0 = no growth, -100 = all killed)
DU-145 prostate = conditions: 10 µM unless noted
K-562 leukemia = conditions: 10 µM unless noted
MALME-3M melanoma = conditions: 10 µM unless noted
MDA-MB-231 breast = conditions: 10 µM unless noted
RXF 393 renal = conditions: 10 µM unless noted
SF-268 CNS = conditions: 10 µM unless noted
SF-295 CNS = conditions: 10 µM unless noted
SF-539 CNS = conditions: 10 µM unless noted
UACC-257 melanoma = conditions: 10 µM unless noted
M14 melanoma = conditions: 10 µM unless noted
HCT-15 colon = conditions: 10 µM unless noted
SNB-75 CNS = conditions: 10 µM unless noted
SNB-19 CNS = conditions: 10 µM unless noted
U251 CNS = conditions: 10 µM unless noted
PC-3 prostate = conditions: 10 µM unless noted
SK-MEL-5 melanoma = conditions: 10 µM unless noted
UACC-62 melanoma = conditions: 10 µM unless noted
LOX IMVI melanoma = conditions: 10 µM
SK-MEL-28 melanoma = conditions: 10 µM unless noted
HT29 colon = conditions: 10 µM unless noted

Compound | growth (DU-145 prostate) | growth (K-562 leukemia) | growth (MALME-3M melanoma) | growth (MDA-MB-231 breast) | growth (RXF 393 renal) | growth (SF-268 CNS) | growth (SF-295 CNS) | growth (SF-539 CNS) | growth (UACC-257 melanoma) | growth (M14 melanoma) | growth (HCT-15 colon) | growth (SNB-75 CNS) | growth (SNB-19 CNS) | growth (U251 CNS) | growth (PC-3 prostate) | growth (SK-MEL-5 melanoma) | growth (UACC-62 melanoma) | growth (LOX IMVI melanoma) | growth (SK-MEL-28 melanoma) | growth (HT29 colon)
S=C(SSC(=S)N1CCOCC1)N1CCOCC1 | 109% | 56.2% | 101% | 104% | 102% | 101% | 107% | 96.4% | 64% | 55.5% | 91.2% | 104% | 111% | 58.1% | 77.6% | 73.2% | 68.7% | 78.9% | 106% | –
S=C(S)OCN1CCOCC1 | 86% | 77.3% | 87.5% | 116% | 107% | 97.9% | 95.6% | 101% | 42.6% | 77.4% | 91.3% | – | 103% | 40.9% | 89.6% | 101% | 98.8% | 63.4% | – | 19.7%
CCCCCCCCc1cc(Cl)c(O)c(Cl)c1 | 103% | 104% | 100% | 103% | 113% | 98.5% | 113% | 99.5% | 104% | 107% | 115% | 98.4% | 93.2% | 101% | 89.9% | 108% | 99.5% | 95.6% | 112% | –
CCOc1ccc(C(C[N+](=O)[O-])Sc2ccccc2N)cc1 (stereo not given) | -19.9% (active) | 9.12% (active) | 68% | 18.4% | -65.3% (active) | 120% | 40.4% | -44.5% (active) | 59.2% | -41.2% (active) | -11.3% (active) | 61.3% | 46.2% | 9.82% (active) | 10.7% | 40.9% | 64.6% | – | -36.4% (active) | -49.7% (active)
CCCOS(=O)(=O)c1ccccc1 | 118% | 128% | 111% | 107% | 112% | 106% | 113% | 102% | 111% | 115% | 102% | – | 103% | 106% | 92.1% | 112% | 102% | 103% | 122% | 110%
CSc1nc(C)c(C(=O)CCN2CCN(c3ccccn3)CC2)s1 | 102% | 93.6% | 102% | 101% | 100% | 102% | 102% | 99% | 99.7% | 99.9% | 97.3% | 103% | 96.1% | – | 94.3% | 101% | 98.7% | – | 106% | 102%
O=[N+]([O-])c1ccc2c(c1)Cc1ccccc1-2 | 97.7% | 94.5% | 95.7% | 102% | 109% | 95.9% | 100% | 100% | 97.2% | 106% | 91% | 88.9% | 94.9% | 90.9% | 96.7% | 97.7% | 91.6% | 100% | 110% | –
C/C(=N/NC(N)=S)c1ccc(C)cc1 | 100% | 58% | 102% | 97.4% | 97.4% | 98.7% | 93.3% | 100% | 89.2% | 82.7% | 79.9% | 92.9% | 104% | 84.9% | 90.6% | – | 103% | 108% | 111% | 55.8%
